Results: publication PMC6602471

These sequences were tested against RUNX1 (Homo sapiens, UniProt Q01196 1-453) (assay: custom PBM; custom protein-binding microarray; buffer, salt, pH and temperature not stated; high values mean tight binding). Settings: dsDNA, one strand shown.
RUNX1, sequence (Q01196 whole entry): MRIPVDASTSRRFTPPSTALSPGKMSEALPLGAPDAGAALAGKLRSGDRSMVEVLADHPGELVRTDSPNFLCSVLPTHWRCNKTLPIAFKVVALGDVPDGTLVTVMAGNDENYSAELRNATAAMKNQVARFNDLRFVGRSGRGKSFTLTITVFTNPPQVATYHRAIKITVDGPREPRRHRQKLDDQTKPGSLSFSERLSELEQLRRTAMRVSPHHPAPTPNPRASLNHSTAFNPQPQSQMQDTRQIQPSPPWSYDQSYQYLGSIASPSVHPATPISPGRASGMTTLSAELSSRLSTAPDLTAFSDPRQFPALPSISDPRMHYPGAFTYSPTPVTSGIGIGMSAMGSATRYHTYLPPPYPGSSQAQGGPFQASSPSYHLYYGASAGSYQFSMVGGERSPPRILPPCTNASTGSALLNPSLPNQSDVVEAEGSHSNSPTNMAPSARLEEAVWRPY

In order of falling binding signal:
1. CGCGCACTCTGCGGTTGCGCACATACGCACACATACACATACACACATACACATACGCAC  12.8 log fluorescence intensity
2. CGCGCACTCTGTGGTTGCGCACATACGCACACATACACATACACACATACACATACGCAC  11.7 log fluorescence intensity
3. CGCGCACTTTGTGGTTGCGCACATACGCACACATACACATACACACATACACATACGCAC  11.6 log fluorescence intensity
4. CGCGCCCTCTGTGGTTGCGCACATACGCACACATACACATACACACATACACATACGCAC  11.5 log fluorescence intensity
5. CGCGCACTCTGTGGTTCCGCACATACGCACACATACACATACACACATACACATACGCAC  11.4 log fluorescence intensity
6. CGCGCACCCTGTGGTTGCGCACATACGCACACATACACATACACACATACACATACGCAC  11.4 log fluorescence intensity
7. CGCGCAGTCTGTGGTTGCGCACATACGCACACATACACATACACACATACACATACGCAC  11.4 log fluorescence intensity
8. CGCGCACTCTGTGGTCGCGCACATACGCACACATACACATACACACATACACATACGCAC  11.3 log fluorescence intensity
9. CGCGCACTCGGTGGTTGCGCACATACGCACACATACACATACACACATACACATACGCAC  11 log fluorescence intensity
10. GCGCACATTTCCCGTATATCATACACGCACACATACACATACACACATACACATACGCAC  11 log fluorescence intensity
11. GCATACGGCAGACGTCAGCCACATACGCACACATACACATACACACATACACATACGCAC  11 log fluorescence intensity
12. GCATACGGCGGACGTCAGCCACATACGCACACATACACATACACACATACACATACGCAC  11 log fluorescence intensity
13. GCATACGGCTGACGTCAGCCACATACGCACACATACACATACACACATACACATACGCAC  11 log fluorescence intensity
14. CGCGCACTCTGTGGTAGCGCACATACGCACACATACACATACACACATACACATACGCAC  11 log fluorescence intensity
15. GCATACGTCTGACGTCAGCCACATACGCACACATACACATACACACATACACATACGCAC  11 log fluorescence intensity
16. CGCGCACTCAGTGGTTGCGCACATACGCACACATACACATACACACATACACATACGCAC  11 log fluorescence intensity
17. GCGCACATTTCCCATAAATCATACACGCACACATACACATACACACATACACATACGCAC  11 log fluorescence intensity
18. GCGCACATTTCCCGTCAATCATACACGCACACATACACATACACACATACACATACGCAC  11 log fluorescence intensity
19. GCGCACATTTCCCGTTAATCATACACGCACACATACACATACACACATACACATACGCAC  11 log fluorescence intensity
20. GCATACGACTGACGTCAGCCACATACGCACACATACACATACACACATACACATACGCAC  11 log fluorescence intensity
21. GCGCACATTTCCCGTGAATCATACACGCACACATACACATACACACATACACATACGCAC  11 log fluorescence intensity
22. GCATACGGCTGACGTCCGCCACATACGCACACATACACATACACACATACACATACGCAC  10.9 log fluorescence intensity
23. GCGCACATTTCTCGTAAATCATACACGCACACATACACATACACACATACACATACGCAC  10.9 log fluorescence intensity
24. GCATACGGCTGACGTCAGACACATACGCACACATACACATACACACATACACATACGCAC  10.9 log fluorescence intensity
25. GCGCACATTACCCGTAAATCATACACGCACACATACACATACACACATACACATACGCAC  10.9 log fluorescence intensity
26. GCATACGGCTGACGTCAGCTACATACGCACACATACACATACACACATACACATACGCAC  10.9 log fluorescence intensity
27. GCGCACATTGCCCGTAAATCATACACGCACACATACACATACACACATACACATACGCAC  10.9 log fluorescence intensity
28. CGCGCACTCTGTGGATGCGCACATACGCACACATACACATACACACATACACATACGCAC  10.9 log fluorescence intensity
29. GCGCACATATCCCGTAAATCATACACGCACACATACACATACACACATACACATACGCAC  10.9 log fluorescence intensity
30. GCATACGGCTGACGTGAGCCACATACGCACACATACACATACACACATACACATACGCAC  10.9 log fluorescence intensity
31. CGCGCACTCTGGGGTTGCGCACATACGCACACATACACATACACACATACACATACGCAC  10.9 log fluorescence intensity
32. GCGCACATTTCCCGTAAATGATACACGCACACATACACATACACACATACACATACGCAC  10.9 log fluorescence intensity
33. GCATACGGCTGTCGTCAGCCACATACGCACACATACACATACACACATACACATACGCAC  10.9 log fluorescence intensity
